The source of these data is the supplement of paper PMC3414501.

Counter-ions that a name gives are not always drawn.

In assay [1] the test system is S. cerevisiae AD1-9 (efflux-pump deficient), vegetative growth in YPD. The assay is described as follows: growth sensitivity score (doubling time z-score vs DMSO controls); higher = slower growth, strongly negative scores also mark growth inhibition (complete suppression), active = hit call of the paper. Put shortly:
(§1)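 Yeast (Saccharomyces cerevisiae BY4741 and AD1-9) was grown in rich medium in microtiter plates from a starting OD600 of 0.065, with optical density read every 15 min over 24 hours. The growth sensitivity score was the difference between compound and solvent-only means, divided by the solvent-only standard deviation. Every experiment had eight solvent-only wells.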

Assay [2] has as its system S. cerevisiae BY4741 (wild-type), vegetative growth in YPD. The description is as above. The essentials: as §1
The test system of assay [3] is S. cerevisiae SK1 pCDA2-eGFP (USY613), sporulating. The assay is described as follows: CDA2-GFP sporulation assay sensitivity score (z-score vs DMSO controls); higher = stronger inhibition of sporulation, active = hit call of the paper.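 Note: active if sensitivity score above 5.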

Consider `N[C@@H](C(=O)N[C@@H]1C(=O)N2C(C(=O)O)=C(Cl)CS[C@H]12)c1ccccc1` [Cefaclor] (stock concentration (mM, diluted 1:100): 10), for which the results for the growth sensitivity score in assay [1] and in assay [2] were -1.29 (inactive) and 0.84 (inactive), respectively.
Turning to `CCc1c2c(nc3ccc(OC(=O)N4CCC(N5CCCCC5)CC4)cc13)-c1cc3c(c(=O)n1C2)COC(=O)[C@]3(O)CC` [Irinotecan hydrochloride] (stock concentration (mM, diluted 1:100): 8.7), the growth sensitivity score in assay [1] is 2.14 (active); in assay [2], -1.27 (inactive).
`CC(=O)[C@H]1CC[C@H]2[C@@H]3CCC4=CC(=O)CC[C@]4(C)[C@H]3CC[C@]12C` [Progesterone] (stock concentration (mM, diluted 1:100): 10): the “CDA2-GFP sporulation assay sensitivity score” value in assay [3] is 16.2 (active). Further, the growth sensitivity score in assay [1] was 112 (active); in assay [2] it was 4.04 (active).
Taken in the same sequence, the figures for `CCC1=C(C)CN(C(=O)NCCc2ccc(S(=O)(=O)NC(=O)N[C@H]3CC[C@H](C)CC3)cc2)C1=O` [Glimepiride] (stock concentration (mM, diluted 1:100): 7.7) were 0.5 (inactive), 1.1 (inactive) and -0.03 (inactive).
As for `CCCCC1=NC2(CCCC2)C(=O)N1Cc1ccc(-c2ccccc2-c2nnn[nH]2)cc1` [Irbesartan] (stock concentration (mM, diluted 1:100): 10.1), in assay [3], the “CDA2-GFP sporulation assay sensitivity score” value is -0.17 (inactive). Also, the growth sensitivity score in assay [1] was -0.82 (inactive); in assay [2] it was -0.72 (inactive).
Taken in the same sequence, the figures for `Cc1ccc(NC(=O)c2ccc(CN3CCN(C)CC3)cc2)cc1Nc1nccc(-c2cccnc2)n1` [Imatinib mesylate] (stock concentration (mM, diluted 1:100): 8.4) were 7.85 (active), 7.33 (active) and 0.53 (inactive).
As to `CCc1ccc(CCOc2ccc(CC3SC(=O)NC3=O)cc2)nc1` (stereo not drawn) [Pioglitazone hydrochloride] (stock concentration (mM, diluted 1:100): 9.1), the “CDA2-GFP sporulation assay sensitivity score” value in assay [3] was 2.87 (inactive). For the same compound, the growth sensitivity score in assay [1] is -1.03 (inactive); in assay [2], -0.08 (inactive).
As for `CCCCc1oc2ccccc2c1C(=O)c1cc(I)c(OCCN(CC)CC)c(I)c1` [Amiodarone hydrochloride] (stock concentration (mM, diluted 1:100): 9.5), the “CDA2-GFP sporulation assay sensitivity score” value in assay [3] is 7.12 (inactive). Besides, the growth sensitivity score in assay [2] was 126 (active).
For `CCc1oc2ccccc2c1C(=O)c1cc(Br)c(O)c(Br)c1` [Benzbromarone] (stock concentration (mM, diluted 1:100): 10) the same measures were 13.7 (active) and 72.3 (active).
Regarding `CO[C@H]1/C=C/O[C@@]2(C)Oc3c(C)c(O)c4c(O)c(c5c(nc6cc(C)ccn65)c4c3C2=O)NC(=O)/C(C)=C\C=C\[C@H](C)[C@H](O)[C@@H](C)[C@@H](O)[C@@H](C)[C@H](OC(C)=O)[C@@H]1C` [Rifaximin] (stock concentration (mM, diluted 1:100): 10), the “CDA2-GFP sporulation assay sensitivity score” value in assay [3] is 4.99 (inactive). Moreover, the growth sensitivity score in assay [1] was -1.56 (inactive); in assay [2], -1.64 (inactive).
Taken in the same sequence, the figures for `COc1cc2nc(N3CCN(C(=O)c4ccco4)CC3)nc(N)c2cc1OC` [Prazosin] (stock concentration (mM, diluted 1:100): 10) were 1.07 (inactive), 2.31 (active) and -0.58 (inactive).
Taken in the same sequence, the figures for `CN1CCC(=C2c3ccccc3CC(=O)c3sccc32)CC1` [Ketotifen fumarate] (stock concentration (mM, diluted 1:100): 8.9) were 4.44 (inactive), -0.77 (inactive) and 0.49 (inactive).
Taken in the same sequence, the figures for `CNC(=C[N+](=O)[O-])NCCSCc1csc(CN(C)C)n1` [Nizatidine] (stock concentration (mM, diluted 1:100): 10) were -0.14 (inactive), -0.22 (inactive) and -0.09 (inactive).
Regarding `CN(CCOc1ccc(NS(C)(=O)=O)cc1)CCc1ccc(NS(C)(=O)=O)cc1` [Dofetilide] (stock concentration (mM, diluted 1:100): 10), in assay [3], the “CDA2-GFP sporulation assay sensitivity score” value was -0.99 (inactive). Further, the growth sensitivity score in assay [1] is -1.59 (inactive); in assay [2] it was -2.19.
